Screening results (PubChem BioAssay)
This is one part of a sample in which hits are shown more often than they occur.
ER stress surv: ER stress cell death inhibition; CSM14.1 thapsigargin ER stress survival, ATP luminescence; relative survival (cellular ATP), % at 15 µg/mL (by protocol); 0.33% of 48,000 active; AID 1010;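 active = survival measured by cellular ATP above 50% at 15 µg/ml in the first screen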;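 also: cell death triggered by about 15 µM thapsigargin; ATP read 24 h after thapsigargin was added; plate controls were thapsigargin with DMSO for no effect and DMSO without thapsigargin for full effect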
* marks the source's active call; other numbers are inactive results.

SMILES	ER stress surv
COc1cccc(-n2c(/C=C/c3cn(C)c4ccccc34)nc3ccccc3c2=O)c1	76*
CC(=O)OCC12COC(C)(CC1C)CC2C (stereo not given)	-1
CCOC(=O)CCc1c(C)nc2cc(-c3cccc(Cl)c3)[nH]n2c1=O	0
O=[N+]([O-])c1ccccc1N/N=C/c1ccccc1OCc1ccccc1	4
COc1ccc(-c2ccc(/C=C/C(=O)c3ccc(C)cc3)o2)cc1	7
Cc1ccccc1NC(=O)c1cc(-c2ccccc2)nc2c(Cl)cccc12	-2
O=C(NCCNC(=O)c1cccs1)c1cccs1	4
COc1ccc(Br)cc1/C=N/N=C1/NC(=O)CS1	13
Clc1ccc(-n2ncnc2-c2cccc(Cl)c2)cc1	-1
O=C(Nc1ccc(Oc2ccccc2)cc1)c1cc2ccccc2oc1=O	13
CCc1ccc(NC(=O)CSc2nc3ccc(C)cc3[nH]2)cc1	3
COc1ccc(C2=C/C(=C/c3ccc([N+](=O)[O-])o3)C(=O)O2)c(OC)c1	6
O=C(CC(c1ccccc1)c1ccccc1)N1CCN(Cc2ccccc2)CC1	9
Cc1cc(C(=O)N=Nc2c(O)n(CCCC#N)c3ccccc23)n[nH]1	0
CCn1c2ccccc2c2cc(CN3CCN(Cc4ccc(OC)c(Br)c4)CC3)ccc21	2
O=C(Nc1cccc2ccccc12)C1OC2OC3(CCCCC3)OC2C2OC3(CCCCC3)OC12 (stereo not given)	115*
O=C1CCCC2=C1C(c1ccc(Br)cc1)Nc1ccc(C(=O)c3ccccc3)cc1N2 (stereo not given)	66*
O=C(O)CCCCCN1C(=O)C(=O)/C(=C(/O)c2ccc([N+](=O)[O-])cc2)C1c1ccc2c(c1)OCO2 (stereo not given)	2
c1ccc(Oc2cccc(CN3CCN(Cc4ccccn4)CC3)c2)cc1	-2
Cc1cccnc1NC(=O)COc1ccc2ccccc2c1	-2
COc1ccccc1C1Nc2ccc(C(=O)c3ccccc3)cc2NC2=C1C(=O)CCC2 (stereo not given)	10
O=C(CC(=S)c1cccs1)c1ccncc1	61*
CCOc1ccccc1NC(=O)c1c(NC(=O)c2ccccc2Br)sc2c1CCCC2	-5
COc1ccc(C2CC(=O)C3=C(C2)Nc2ccccc2NC3c2ccc(O)cc2)cc1 (stereo not given)	2
Cc1ccccc1C(=O)NNC(=O)C(C)C	29
SMILES	ER stress surv
CCc1cc(C(=O)N/N=C/c2ccccc2)c2ccccc2n1	4
O=C1CC(N2CCN(C(c3ccccc3)c3ccccc3)CC2)C(=O)N1c1ccc(F)cc1 (stereo not given)	12
COc1cc2c(cc1NCc1ccc3c(c1)OCO3)oc1ccccc12	-6
COc1cc(OC)cc(C(=O)N2CCN(Cc3ccccc3C(F)(F)F)CC2)c1	73*
CCN(CC)c1ccc(N=Cc2cccc(O)c2O)cc1	-11
COc1ccc2ccccc2c1-c1nnc2ccc(C(F)(F)F)cn12	60*
Cc1c(NC(=O)c2cc([N+](=O)[O-])ccc2Cl)cccc1-c1nc2ccccc2s1	-3
O=C(CSc1nnc(-c2cccs2)n1-c1ccccc1)c1ccccc1	3
COc1ccccc1/C=N/Nc1cc(N2CCCC2)nc(N2CCCC2)n1	-3
COc1ccc(-n2c(-c3cc(OC)c(OC)c(OC)c3)n[nH]c2=S)cc1	10
O=[N+]([O-])c1ccc2nc(Sc3nc4ccccc4[nH]3)sc2c1	0
COc1ccc(C2C3=C(CC(c4ccccc4)CC3=O)Nc3ccccc3N2C(=O)C(C)C)cc1OC (stereo not given)	2
O=C(c1ccc([N+](=O)[O-])cc1)N1CCN(Cc2ccccn2)CC1	7
O=C(Nc1ccc2c(c1)OCO2)c1nn2c(C(F)(F)F)cc(-c3ccco3)nc2c1Cl	10
CCC(=O)N1c2ccccc2NC2=C(C(=O)CC(c3ccccc3)C2)C1c1cccc(Br)c1 (stereo not given)	1
Cc1ccc(Cl)cc1NC(=O)CSC(N)=O	8
COc1cc(/C=C2/SC(=S)N(C)C2=O)ccc1OCc1cccc2ccccc12	8
Cc1ccnc(NC(=O)CSc2nc3ccccc3[nH]2)c1	-1
COc1ccc(C2CC(=O)C3=C(C2)Nc2ccccc2NC3c2cccc(Br)c2)cc1OC (stereo not given)	122*
COc1ccc(CN2CCN(C(=O)c3ccc(-c4ccccc4)cc3)CC2)cc1OC	-6
COc1ccc(C2CC(=O)C3=C(C2)Nc2ccccc2NC3c2ccc(F)cc2)cc1OC (stereo not given)	13
COc1ccc(C2/C(=C(/O)c3ccccc3)C(=O)C(=O)N2c2cccc(Br)c2)cc1OC (stereo not given)	-4
Cc1ccc(C2Nc3ccccc3NC3=C2C(=O)CC(c2ccccc2)C3)cc1 (stereo not given)	49
COc1ccc(C(=O)N2CCN(Cc3ccccc3)CC2)cc1[N+](=O)[O-]	14
COc1ccc(C2CC(=O)C3=C(C2)Nc2ccccc2NC3c2cccc(Oc3ccccc3)c2)cc1OC (stereo not given)	85*
SMILES	ER stress surv
CC(=O)Nc1ccc(-c2cn3ccccc3n2)cc1	-28
O=C1CC(c2ccccc2)CC2=C1C(c1ccc(F)c(Br)c1)Nc1ccccc1N2 (stereo not given)	6
COc1ccc(CCNC(=O)C(=O)Nc2cc(Cl)ccc2C)cc1OC	-2
CC(=O)Nc1c(C)c(Br)cc(C(=O)O)c1[N+](=O)[O-]	-5
CN(CCCC(=O)O)S(=O)(=O)c1ccc2c(c1)Cc1cc(S(=O)(=O)N(C)CCCC(=O)O)ccc1-2	13
CC1(C)OC2OC(C(=O)Nc3ccccc3)C3OC(C)(C)OC3C2O1 (stereo not given)	1
O=C(O/N=C(\c1ccncc1)c1ccc([N+](=O)[O-])cc1)c1ccc(Oc2ccccc2)cc1	11
CCN(CC)c1ccc(Nc2nc(-c3c(C)nc4ccccn34)cs2)cc1	44
CCOc1cc(C2Nc3ccccc3NC3=C2C(=O)CC(c2ccccc2)C3)cc(Br)c1O (stereo not given)	35
Cc1[nH]c2ccccc2c1/C=N/NC(=O)c1cccnc1	-7
O=C1NC(=S)N(c2ccc(Cl)cc2)C(=O)/C1=C/C=C/c1ccccc1	44
O=C(c1ccc(-c2ccccc2)cc1)N1CCN(Cc2ccc(Cl)cc2)CC1	98*
CCN1C(=O)c2cccc3c(NC(=O)c4ccc(C(=O)c5ccccc5)cc4)ccc1c23	6
O=C(/C=C/c1ccccc1)NCCOC(=O)Nc1ccccc1	3
Cc1cc(OCCCCCn2ccnc2)cc(C)c1Cl	37
O=C1CC(c2ccc(Cl)cc2)CC2=C1C(c1cccs1)Nc1ccccc1N2 (stereo not given)	68*
CCOC(=O)C1=C(c2ccccc2)N=c2s/c(=C\c3ccc[nH]3)c(=O)n2C1c1cc(OC)ccc1OC (stereo not given)	-1
CC(C)(C)c1ccc(C(=O)N2N=C(c3cccnc3)CC2(O)C(F)(F)F)cc1 (stereo not given)	55*
COc1ccc(C(=O)Nc2ccc(C)cc2C)cc1OC	1
O=C(Nc1ccccc1C(=O)c1ccccc1)c1ccccc1Cl	1
